HPGD block = qHTS Assay for Inhibitors of HPGD (15-Hydroxyprostaglandin Dehydrogenase). 15-hydroxyprostaglandin dehydrogenase [NAD(+)] (Homo sapiens), P15428. purified HPGD, NADH fluorescence kinetic, PGE2 substrate. Potency, µM, actives largely listed as inhibitors. 150,000 compounds, 4.3% hits; active = well fitted inhibition curve with a large enough effect, not every such curve was filed as active; inconclusive = small, poorly fitted or top-dose-only effect, or another doubt; inactive = no such curve, though single readings can be large or run the other way
Target sequence (P15428 whole entry, looked up): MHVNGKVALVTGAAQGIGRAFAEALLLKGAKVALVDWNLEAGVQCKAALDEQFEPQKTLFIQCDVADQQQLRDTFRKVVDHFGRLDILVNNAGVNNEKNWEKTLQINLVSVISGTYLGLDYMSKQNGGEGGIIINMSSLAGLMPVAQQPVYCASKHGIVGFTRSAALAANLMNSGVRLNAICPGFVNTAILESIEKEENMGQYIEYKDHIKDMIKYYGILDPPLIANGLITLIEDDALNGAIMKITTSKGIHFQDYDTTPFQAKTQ
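NADH formation kinetics: reaction with 30 uM PGE2 and 1 mM NAD+ (final), 20 nM enzyme, Tris-HCl pH 8 with Tween 20, after 15 min compound preincubation at room temperature. Fluorescence change, last versus first of five reads.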
IMPase cell inh = qHTS Assay for Identifying the Cell-Membrane Permeable IMPase Inhibitors | inhibition (IP1 accumulation), % at 46.1 µM | AID 901, 2007 | CHO-M1 cells, IP1 accumulation, HTRF TR-FRET ratio | 120,000 tested, under 10 active; active = well fitted curve in the direction sought with a large enough effect in the signal ratio, not every such curve was filed as active; inconclusive = small, poorly fitted or top-dose-only effect, or a change in a side signal; inactive = no such curve, though single readings can be large or run the other way; the % refers to the signal ratio;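 also: cells stimulated with carbachol in lithium chloride buffer; higher means more IMPase inhibition seen as more IP1 and lower FRET ratio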
Target sequence (P97697 whole entry, looked up): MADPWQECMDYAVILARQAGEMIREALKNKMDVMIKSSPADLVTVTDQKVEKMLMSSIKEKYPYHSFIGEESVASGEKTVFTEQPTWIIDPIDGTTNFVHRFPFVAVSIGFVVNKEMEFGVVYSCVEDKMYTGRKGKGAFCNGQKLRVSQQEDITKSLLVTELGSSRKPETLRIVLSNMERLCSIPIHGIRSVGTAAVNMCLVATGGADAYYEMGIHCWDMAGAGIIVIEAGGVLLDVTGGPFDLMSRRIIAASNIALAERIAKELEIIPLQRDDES
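Seeded CHO-M1 cells were dosed with compound at up to 46 uM, stimulated with carbachol for 30 min, then lysed in IP-One detection reagents. Higher IP1 lowers the TR-FRET signal.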
NPSR antag = qHTS Assay for Antagonists of the Neuropeptide S Receptor: cAMP Signal Transduction; Q6W5P4; CHO-NPSR cells, cAMP TR-FRET, antagonist mode; Potency, µM (series often up to 38.3 µM), hits mostly inhibitors; 220,000 compounds, 1% hits; also: nearly all actives have a fitted effect of over 50% in size
ALDH1A1 inh = qHTS Assay for Inhibitors of Aldehyde Dehydrogenase 1 (ALDH1A1); Aldehyde dehydrogenase 1A1 (Homo sapiens), P00352; Purified ALDH1A1, NADH fluorescence, propionaldehyde substrate; Potency, µM (doses to about 75.3 µM), most hits filed as inhibitors; 220,000 compounds, 7.3% hits; active = well fitted inhibition curve with a large enough effect, not every such curve was filed as active; inconclusive = small, poorly fitted or top-dose-only effect, or another doubt; inactive = no such curve, though single readings can be large or run the other way
IMPase Li inh = qHTS Assay for Identifying the Cell-Membrane Permeable IMPase Inhibitors: Potentiation with Lithium; CHO-M1 cells, IP1 TR-FRET (IP-One), carbachol + lithium; Potency, µM (highest dose often 59.4 µM), hits mostly inhibitors; AID 1457, 2008; 210,000 compounds, 0.35% hits;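 also: IP1 builds up when IMPase is blocked and the TR-FRET signal falls; nearly all actives have a fitted effect of over 50% in size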
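CHO-M1, 2000 cells/well, 16–30 h culture; cpd + low Li+, 30 min 37C; lysis with d2-IP1/Eu-anti-IP1 Ab, 10 min RT; TR-FRET 665/620 ratio and 620 channel; AC50 via Hill.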
PNC assembly inh = High Content Assay for Compounds that inhibit the Assembly of the Perinucleolar Compartment; activity change (PNC), negative = inhibition, % at 10 µM; PC3M PTB-GFP, PNC prevalence imaging, 16 h; active compounds read low; 140,000 compounds, 3.1% hits;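 active = readout at or below -70, meaning at least 70% loss of cells showing the perinucleolar compartment, a nuclear body marking cancer cells; inconclusive = readout between -30 and a set limit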
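Compounds are pinned in duplicate onto adhered PC3M cells stably expressing GFP-tagged PTB and incubated 16 h at 37 C. Cells are then fixed, nuclei stained with Hoechst, and PNC-positive cells counted.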
Each line names hits and unclear results; the compound was inactive in the other large screens. An excerpt weighted towards active compounds, which were near 11% of everything screened. Unless noted, calls follow the shape of the dose curve; as a rule, active = well fitted curve in the direction sought with a large enough effect; inconclusive = small, poorly fitted or top-dose-only effect, or another doubt; inactive = no such curve, though single readings can be large; an effect the other way counts as inactive or inconclusive.

O=C(Nc1cccc(S(=O)(=O)N2CCCC2)c1)c1ccc2c(=O)n3c(nc2c1)CCCCC3	ALDH1A1 inh 3.5µM, PNC assembly inh inconclusive (no result: IMPase cell inh)
CCOC(=O)N1CCC(NC(=O)CCC(=O)N2CCOc3ccc(Cl)cc32)CC1	ALDH1A1 inh inconclusive (no result: HPGD block, IMPase cell inh, PNC assembly inh)
CCN(CC)c1ccc(/C=N/NS(=O)(=O)c2ccc(CNC(C)=O)cc2)cc1	ALDH1A1 inh inconclusive (no result: IMPase cell inh)
COc1ccc(Nc2ccc(N3C(=O)CCCC3=O)cc2[N+](=O)[O-])cc1OC	none (no result: IMPase cell inh)
O=C1CC(C(=O)N(c2cccc(F)c2)C(C(=O)NC2CCCC2)c2ccccn2)CS1 (configuration not stated)	ALDH1A1 inh 10µM
Cc1cc(C)n(-c2ccc(S(N)(=O)=O)cc2[N+](=O)[O-])n1	none (no result: HPGD block, IMPase cell inh, PNC assembly inh)
CCC(C)(C)NC(=O)CN(C(=O)CCC(=O)Nc1cc(C)ccn1)c1ccc2c(c1)OCO2	none
CCN1C(=C(C#N)C#N)C=Cc2ccccc21	ALDH1A1 inh inconclusive (no result: HPGD block, IMPase cell inh, PNC assembly inh)
CCN1C(=O)c2cccc3c(NC(=O)c4cccc(N5C(=O)CCC5=O)c4)ccc1c23	ALDH1A1 inh 2µM
c1ccc(Nc2nc(N3CCOCC3)nc(N3CCOCC3)n2)cc1	none
COc1ccc(-n2c(C)cc(C(=O)CCl)c2C)cc1	ALDH1A1 inh 0.32µM (no result: HPGD block, IMPase cell inh, PNC assembly inh)
S=C(NC1CC1)N1CCN(c2ccc(Cl)cc2)CC1	none (no result: HPGD block, IMPase cell inh, PNC assembly inh)
CCN1C(=O)NC2=C(C(=O)c3ccccc32)C1c1ccccc1F (configuration not stated)	ALDH1A1 inh 0.32µM, PNC assembly inh inconclusive
Cc1occc1C(=O)Nc1cccc([N+](=O)[O-])c1	none (no result: IMPase cell inh)
O=C(CSc1nnc2c(n1)[nH]c1ccccc12)Nc1ccc(N2CCOCC2)cc1	ALDH1A1 inh 22µM (no result: HPGD block, IMPase cell inh, IMPase Li inh, PNC assembly inh)
CCN(CC)c1ccc(/C=C2/C(=O)N(c3ccc([N+](=O)[O-])cc3)N=C2N2CCOCC2)cc1	ALDH1A1 inh 4.5µM, PNC assembly inh inconclusive
CC(Oc1cc(Cl)ccc1Cl)C(=O)N/N=C\c1ccnn1C (configuration not stated)	PNC assembly inh -109 (no result: IMPase cell inh)
CCc1nnc(SCC(=O)NC2CCCC2)nc1CC	HPGD block 16µM
O=C(Nc1ccc2c(c1)CCC2)c1ccccc1F	none
O=Cc1ccc(N2CCCC2)c(F)c1	ALDH1A1 inh 1.6µM, PNC assembly inh inconclusive
CN(C)S(=O)(=O)N1CCN(c2ccc([N+](=O)[O-])c(N3CCCCC3)c2)CC1	ALDH1A1 inh 4µM (no result: HPGD block, IMPase cell inh, PNC assembly inh)
N#Cc1c(SCC(N)=O)nsc1SCc1ccc(Cl)cc1	PNC assembly inh -82.8
Cc1ccc2oc3c(c(=O)c2c1)C(c1cccc(O)c1)N(c1ccccn1)C3=O (configuration not stated)	NPSR antag 10µM, ALDH1A1 inh inconclusive, PNC assembly inh inconclusive
CC(C)C1C(C#N)=C(N)Oc2n[nH]c(-c3ccccc3)c21 (configuration not stated)	none
COc1cccc(N2CCN(C(=O)/C=C/c3ccco3)CC2)c1	ALDH1A1 inh inconclusive (no result: HPGD block, IMPase cell inh, PNC assembly inh)
Cc1onc(-c2c(F)cccc2Cl)c1C(=O)NC(=S)NCc1cccnc1	ALDH1A1 inh inconclusive, PNC assembly inh inconclusive (no result: IMPase cell inh)
CC(=O)N1CCc2cc(C(=O)CN3CCC(C)CC3)ccc21	HPGD block inconclusive, ALDH1A1 inh 20µM
O=C1OC(c2ccccc2)c2ccccc21 (configuration not stated)	ALDH1A1 inh 14µM (no result: IMPase cell inh)
O=C(O)C1C2C=CC(O2)C1C(=O)NCc1ccc2c(c1)OCO2 (configuration not stated)	none
COc1ccc(C2=NN(C(N)=S)C(c3ccco3)C2)cc1 (configuration not stated)	ALDH1A1 inh 18µM (no result: HPGD block, IMPase cell inh, PNC assembly inh)
CC(=O)c1ccc2c(c1)N(CCCN1CCC(CCO)CC1)c1ccccc1S2	none (no result: NPSR antag, PNC assembly inh)
Cc1cc(NC(=O)CCN2C(=O)C3C4CCC(C4)C3C2=O)cc(C)c1Br (configuration not stated)	ALDH1A1 inh inconclusive
